Bioassay records deposited in PubChem by National Center for Advancing Translational Sciences (NCATS).
Pf growth 48h: inhibits P. falciparum growth in the first generation, 48 h; 310,000 tested, 5.9% active; Potency, µM (series often up to 28.7 µM), for the others: at the top dose activity change, negative = inhibition, most hits filed as inhibitors; P. falciparum luciferase growth in erythrocytes, 48 h; note: potency is the fitted concentration of half-maximal effect
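Firefly luciferase activity from engineered P. falciparum reports growth; inhibitors lower the luminescent signal. Cultures contained 2% hematocrit erythrocytes at 0.1% final parasitemia.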
Sm TGR inh: blocks Schistosoma mansoni thioredoxin glutathione reductase. Q962Y6. purified TGR, DTNB reduction, TNB absorbance 405 nm. Potency, µM (doses to about 114 µM), without a hit: top-dose activity change, negative = inhibition, most hits filed as inhibitors. 360,000 tested, 3% active. AID 485364; note: potency is the fitted concentration of half-maximal effect; nearly all actives have a fitted effect of over 60% in size
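Kinetic colorimetric format: TGR-catalysed, NADPH-driven DTNB reduction monitored via TNB absorbance. Enzyme dispensed at 20 nM; compound exposure 15 min at room temperature before reaction start.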
HCMV inh: blocks human cytomegalovirus replication; HFF cells, HCMV-luciferase reporter, 72 h; stronger effect = lower value; activity change, negative = inhibition, % at 57.5 µM; 410,000 tested, 4.5% active; AID 1259415; in the data active = activity change below about -60%; inconclusive = no clear call, values can overlap the other calls; inactive = above about -39%
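Cell-based, HFFs, 1000 cells/well, 16 h 37C; cpds in DMSO + HCMV-luc, MOI 1 PFU/cell; 72 h 37C; OneGlo luminescence after 5 min RT; norm. to buffer vs Salinomycin 10uM.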
FBPA Giardia inh: blocks Giardia fructose-bisphosphate aldolase activity; A8B2U2; purified Giardia FBPA; Potency, µM (highest dose often 59.6 µM), for the others: top-dose activity, negative = inhibition, usual class: inhibitors; 290,000 tested, 0.71% active; AID 2451; note: potency is the fitted concentration of half-maximal effect; nearly all actives have a fitted effect of over 55% in size
Target sequence (A8B2U2 whole entry, looked up): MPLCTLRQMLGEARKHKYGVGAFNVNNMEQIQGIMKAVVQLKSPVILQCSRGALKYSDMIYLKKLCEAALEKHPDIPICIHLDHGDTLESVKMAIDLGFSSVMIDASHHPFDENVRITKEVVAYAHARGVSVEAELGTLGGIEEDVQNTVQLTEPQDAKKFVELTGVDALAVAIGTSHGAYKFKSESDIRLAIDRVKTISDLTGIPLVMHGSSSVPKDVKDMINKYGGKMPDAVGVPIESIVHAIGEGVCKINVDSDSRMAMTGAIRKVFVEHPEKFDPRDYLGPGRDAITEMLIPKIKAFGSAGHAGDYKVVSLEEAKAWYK
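Giardia FBPA (40 nM reagent) was preincubated 10 min at RT with compound (up to 57.5 uM final), then substrate plus GAPDH/TPI/NAD/arsenate coupling system with diaphorase/resazurin was added; resorufin fluorescence (525/598 nm) was read after 20 min.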
Pf growth 96h: P. falciparum growth inhibition at 96 hours; AID 504834; P. falciparum luciferase reporter growth, 96 h; Potency, µM (series often up to 28.7 µM), for inactives: top-dose activity change, negative = inhibition, most hits filed as inhibitors; 320,000 tested, 6.9% active; note: potency is the fitted concentration of half-maximal effect
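Erythrocytes infected with luciferase-expressing P. falciparum were dispensed at 2% hematocrit and 0.05% parasitemia (final), then incubated with compounds 96 hours at 37 C in 5% CO2. Luminescence after detection reagent addition reported growth.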
* marks the source's active call; other numbers are inactive results; ? = inconclusive; nt = no result shown; ! = not confirmed by another sample; [ ] = dose if it differs, or a comment. The list is not random: actives were taken first. Their share in the collection is about 14%. Unless noted, calls come from the whole dose curve; as a rule, active = well fitted curve in the direction sought with a large enough effect; inconclusive = small, poorly fitted or top-dose-only effect, or another doubt; inactive = no such curve, though single readings can be large; an effect the other way counts as inactive or inconclusive. % is set by controls: 0 for no effect and ±100 for the full control effect.

SMILES | Pf growth 48h | Sm TGR inh | HCMV inh | FBPA Giardia inh | Pf growth 96h
COc1ccccc1Nc1nnc(SCC(=O)c2cc(C)n(CC3CCCO3)c2C)s1 (centres undefined) | 10µM* | 7% | -76* | 1% | 4.7µM*
COc1cc2c(cc1[N+](=O)[O-])-c1ccccc1C2 | nt | nt | -75* | nt | nt
O=C(C1CCN(c2ncnc3c2nc2n3CCCCC2)CC1)N1CCN(c2ccccc2F)CC1 | -1% | -2% | -64*! | -1% | 4%
COc1cc(NS(=O)(=O)c2ccc(NC(=S)NC(=O)c3ccco3)cc2)ncn1 | 2% | 40µM* | -21 | 14% | -23%[1.15 µM]
COc1ccccc1C1CCCN1Cc1nc(-c2cc3c(cc2Cl)OCO3)oc1C (centres undefined) | 9.3µM* | -3% | -24 | -21% | -13%
Cc1c(-c2ccccc2)nc2ccccc2c1C(=O)O | -2% | 5% | 20 | -1% | -5%
CCCNC(=O)Cn1c(-c2ccc(F)cc2)cc(C(=O)OCC)c1C | -13% | 4% | 2 | 4% | -28%
COc1cc(CC(=O)N/N=C/c2ccc([N+](=O)[O-])cc2)c([N+](=O)[O-])cc1OC | 14% | 3% | 4 | 0% | ?
CCc1ccc2occ(CC(=O)Nc3c(C(=O)c4ccc(F)cc4)oc4ccccc34)c2c1 | nt | 0% | 1 | nt | nt
CCCCC(=O)OCC(=O)[C@]1(O)Cc2c(O)c3c(c(O)c2[C@H](OC2CC(NC(=O)C(F)(F)F)C(O)C(C)O2)C1)C(=O)c1c(OC)cccc1C3=O (some centres undefined) | 3.4µM* | nt | nt | nt | 2.4µM*
COc1ccc(CCNC(=O)c2cc3c(=O)n4ccccc4nc3n(CCCN3CCOCC3)c2=N)cc1OC | 2.3µM* | -2% | ? | nt | 2.1µM*
CC1(C)C(C=C(Cl)Cl)C1C(=O)Nc1ccc([N+](=O)[O-])cc1 (centres undefined) | ? | -3% | -96* | -7% | 23%
O=C(Nc1nonc1NC(=O)c1cccs1)c1cccs1 | 6% | 1% | -93* | 7% | -15%
O=C(NCC(=O)N1CCCC1)c1ccc(Cl)cc1 | 12% | -21% | -10 | 4% | -13%
O=C1Nc2ccccc2/C1=N/N=C/c1ccc(-c2ccc([N+](=O)[O-])cc2)o1 | ? | -8% | -83* | 1% | ?
CCOC(=O)C(=C1Nc2ccccc2N1)n1c(-c2cccnc2)nc2ccccc21 | nt | nt | 144 | nt | nt
Nc1nccc(/C=C/c2ccc(Cl)cc2)n1 | 241% | 12% | 80 | 0% | 106%
CCCCOc1ccc(NC(=S)Nc2cc(C)nc(SCCCC)n2)cc1 | 0% | -13% | -27 | -1% | ?
C[C@H]1C=CC(=O)C[C@H]1c1c(F)cccc1Cl | nt | nt | nt | 1% | nt
COC(=O)C1=C(C)N(Cc2ccccc2)C(=NCc2ccc(OC)cc2)N[C@H]1c1ccccc1 | ? | -28% | -37 | -8% | -4%
COC(=O)c1cc(S(=O)(=O)NCCN2CCOCC2)cn1C | -9% | -2% | -23 | -7% | ?
O=C(C1=C(O)C(=O)N(CCN2CCOCC2)C1c1cccc(F)c1)c1cc2ccccc2o1 (centres undefined) | -21% | 45µM* | 7 | nt | ?
C(=N\Nc1nc2ccccc2[nH]1)/c1ccc2c(c1)OCO2 | 0.47µM* | 4% | -10 | -1% | ?
CCOC(=O)c1c(/N=C/c2c(O)n(-c3ccc(F)cc3)c(=S)[nH]c2=O)sc2c1CCCC2 | 15% | ? | 56 | -2% | nt
CCC(=O)OCCNc1cc(Sc2nc3ccccc3[nH]2)c2nonc2c1[N+](=O)[O-] | -14% | 0.56µM* | -11 | ? | ?
COc1ccc(C2CC(=O)c3cnc(N4CCN(Cc5ccccc5)CC4)nc3C2)cc1 (centres undefined) | 12µM* | -20% | -14 | -5% | 12%
O=C(NCCCN1CCOCC1)C(=O)c1c[nH]c2ccccc12 | 2% | -5% | 72 | 5% | -11%
CCOC(=O)CN1C(=O)N[C@@H](c2cccc(C(F)(F)F)c2)[C@H](C(=O)OC)[C@H]1C | nt | nt | nt | 8%[12.9 µM] | nt
